Screen size: about 360,000 compounds; about 1,100 (0.31%) were called active. This is one part of a sample in which actives are shown more often than they occur. Values without a mark were called inactive. Cut-off read from the data, not from the text of the source: active = activity change below about -80%; inconclusive = mostly about -51% to -80%; inactive = weaker than that.
% is set by controls: 0 for no effect and ±100 for the full control effect.

This assay concerns the target RAC-alpha serine/threonine-protein kinase (Homo sapiens) (UniProt P31749). Nature of the assay: HTS Assay for Inhibitors of Akt Phophorylation: Primary Screen. The conditions noted are these: Neuro2A IGF-stimulated pAkt S473 HTRF, 20 min; at 50 µM, hits give low values. From the text: The serine/threonine protein kinase Akt (protein kinase B) regulates various cellular processes, including cell survival, growth, proliferation, migration and differentiation. It has been well established that Akt is activated through two essential steps involving membrane translocation and phosphorylation. Cytosolic Akt is recruited to the plasma membrane via the interaction between the PH domain and membrane PIP3 produced by phosphoinositide-3 kinase (PI3K) upon growth factor receptor stimulation. The membrane-Akt interaction results in conformational changes of Akt, enabling its activation through phosphorylation at T308 in the kinase domain and at S473 in the C-terminal hydrophobic motif by PDK1 and mTOR-rictor complex (mTORC2), respectively. […] These findings indicate that S473 phosphorylation, as an important modulator of Akt activation, may be a valuable drug target for cell growth, survival, proliferation and differentiation. These inhibitors also may have significant therapeutic potential with fewer side effects, especially for the conditions involving hyperactive Akt signaling, such as cancer and Alzheimer's disease.
To this end, a miniaturized assay was developed to be screened against the Molecular Libraries Small Molecule Repository (MLSMR).
NIH Chemical Genomics Center [NCGC]
NIH Molecular Libraries Probe Centers Network [MLPCN]
Assay Submitter (PI): Hee-Yong Kim, National Institute on Alcohol Abuse and Alcoholism
3 uL of Neuro2A cell suspension in DMEM containing 0.5% FBS and […] antibiotics mix was plated in a white solid bottom tissue culture-treated 1536-well plate (Greiner Bio-One, Monroe, NC) at 4,500 cells per well and incubated overnight at 37 deg C. 23 nL/well of compound solutions in DMSO was added with Pintool transfer (Kalypsis, San Diego, CA) at single […] final concentration. Then, the cells were stimulated with 1.5 uL of IGF (6 nM final concentration) and incubated at 37 deg C for 20 min. The reaction was terminated by the addition of 1.5 uL blocking reagent mixed with lysis buffer (1:25 correspondingly) provided with HTRF(R) Phospho Akt (Ser473) kit (Cisbio US, Bedford, MA), with following incubation for 50 min at ambient temperature. The detection HTRF conjugates from the kit were prepared according to the protocol, pre-mixed 1:1 prior to dispensing, and 2 uL/well was added with BioRAPTR FRD dispenser (Beckman Coulter). The assay plates were incubated for 24 hours at ambient temperature, and the HTRF fluorescence was measured using Envision plate reader (PerkinElmer) with excitation at 330nm, emission at 615nm (Eu(3)-Cryptate donor signal) and 665nm (d2 acceptor signal). The ratio of […] was calculated for each well.
Background: TR-FRET usually uses a lanthanide donor and a delayed reading to cut background.
As for `CCCCCc1c(-c2ccc(OC)c(OC)c2)ncn1CCc1ccccc1OC`, the activity change result was “inactive”.
For `COC(=O)[C@@]12C[C@@H](CC(=O)N3CCC(c4ccccc4)CC3)C(=O)N(Cc3ccccc3)C1=CCC(C)(C)C2`, the activity change entry is “inactive”.
For the compound `CC(=O)N1CCC(C(=O)Nc2nc(-c3ccccc3)ns2)CC1`, the activity change result was “inactive”.
The entry for `NC(=O)c1c(NC(=O)CSc2nnc(-c3ccco3)n2N)sc2c1CCCC2` is “inactive”.
The figure for `CCn1cc(C(=O)NCC2CCCO2)c(=O)c2cc(S(=O)(=O)N3CCCCC3)ccc21` (stereo unspecified) is -109% (active).
On to `CCCCNC(=S)N/N=C1\CCCCc2ccccc21`, for which the activity change entry is “inactive”.
With `CCOC(=O)c1sc(NC(=O)CCN2CCOCC2)c(C(=O)OCC)c1C`, the activity change was -80.1% (active).
As for `CN(c1cccc(NC(=O)c2ccc(CN3CCc4ccccc4C3)cc2)c1)S(C)(=O)=O`, the activity change entry is “inactive”.
The entry for `CCOC(=O)[C@]12CCCC=C1N(CCC1=CCCCC1)C(=O)[C@H](CC(=O)N1CCCCC1)C2` is “inactive”.
The entry for `COc1ccc(N2C(=O)CCC(C(=O)N(C)C3CCCCC3)C2c2ccc(OC)c(OC)c2)cc1` (stereo unspecified) is “inactive”.
The entry for `O=C1Nc2ccccc2-n2nnnc2C1N1CCN(c2cccc(C(F)(F)F)n2)CC1` (stereo unspecified) is “inactive”.
On to `O=C(Nc1ncc2c(n1)-c1ccccc1OC2)c1ccc(Cl)cc1`, for which the activity change was -120% (active).
The entry for `CC1(C(=O)O)CCCN(C(=O)/C=C/c2ccccc2)C1` (stereo unspecified) is “inactive”.
The entry for `CCC(C)N(C(=O)CSc1ncnc2c1cnn2-c1ccccc1)C1CCS(=O)(=O)C1` (stereo unspecified) is “inactive”.
The entry for `Cc1ccc(S(=O)(=O)N(CC(=O)N2CCc3ccccc3C2)c2cccc(Cl)c2)cc1` is “inactive”; for `O=C(C(=O)N1CCC(c2ccccc2)CC1)c1ccccc1` it is “inactive”; for `CC(C)CN1C(=O)CN(S(C)(=O)=O)CC1(C)C(=O)NCc1ccccc1` (stereo unspecified) it is “inactive”.
`COC(=O)[C@@]12C[C@@H](CC(=O)NCc3cccc(C(F)(F)F)c3)C(=O)N(Cc3ccco3)C1=CCC(C)(C)C2`: the activity change entry was “inactive”.
The figure for `Cc1cc(-c2ccccc2)nc(N2CCC(C(=O)NC34CC5CC(CC(C5)C3)C4)CC2)n1` is -97.3% (active); for `O=C1CC2(CCCC2)C(=O)N1CN1CCN(S(=O)(=O)c2ccc(F)cc2F)CC1` it is “inactive”.
The figure for `C=CCNC(=O)CCCC(=O)NCC=C` is -102% (active).
The entry for `O=C(c1cc2cc(Br)cc(Br)c2oc1=O)N1CCOCC1` is “inactive”; for `CCOC(=O)[C@]12CCCC=C1N(CCC1=CCCCC1)C(=O)[C@H](CC(=O)N1CCOCC1)C2` it is “inactive”; for `CCOc1ccc(NC(=O)CCS(=O)(=O)c2cccc3nsnc23)cc1` it is “inactive”.
With `O=C(C(=O)N1CCN(c2ccccc2)CC1)c1ccc2c(c1)OCO2`, the activity change entry was “inactive”.
The figure for `CC(C)(C)NC(=O)C(c1ccncc1)N(C(=O)CNC(=O)c1ccco1)c1ccc2c(c1)OCO2` (stereo unspecified) is -97.2% (active); for `Cc1ccc(C(=O)NC2CCN(C(=O)Nc3ccc(F)cc3)CC2)cc1` it is “inactive”.
The entry for `COc1cc2ccccc2cc1C(=O)Nc1ccccc1C` is “inactive”; for `COCCN1C(=O)c2oc3c(C)cc(C)cc3c(=O)c2C1c1cccc(O)c1` (stereo unspecified) it is -117% (active); for `Cc1ccc(Cc2nnc(SCC(=O)Nc3ccc(C)cc3C)[nH]c2=O)cc1` it is “inactive”.
For `CCOC(=O)CSc1nnc(CNc2ccc(F)cc2)o1`, the activity change result is “inactive”.
The entry for `O=C(O)CSc1nnc(-c2ccc3c(c2)OCO3)n1-c1ccccc1` is “inactive”.
The entry for `CC(=O)Cc1nsc(NC(=O)c2ccc(COc3ccc(C)cc3)o2)n1` is “inactive”.
Regarding `CC(C)CC1(C)NC(=O)N(CC(=O)Nc2ccc3c(c2)OCCO3)C1=O` (stereo unspecified), the activity change result was “inactive”.
The figure for `O=C(Cn1cc(C(=O)c2cccs2)c2ccccc21)NCc1cccs1` is -110% (active).
The entry for `COc1cc(OC)cc(/C(N)=N/O)c1` is “inactive”; for `CC1(C(=O)NCc2ccccc2)CN(S(C)(=O)=O)CC(=O)N1CC(F)(F)F` (stereo unspecified) it is “inactive”.
The entry for `CCN(C(=O)COC(=O)c1cc(NS(=O)(=O)c2ccc(Cl)c([N+](=O)[O-])c2)ccc1O)C1CCCCC1` is “inactive”; for `O=C(CN1C(=O)CCS(=O)(=O)c2ccccc21)NCc1ccc(F)cc1` it is 11.8%.
For the compound `COc1ccc(S(=O)(=O)N[C@@H]2C=C[C@@H](CC(=O)N3CCc4ccccc4C3)O[C@@H]2CO)cc1`, the activity change result is “inactive”.
The entry for `COC(=O)c1c(NC(=O)CCN2CCOCC2)sc2c1CCCC2` is “inactive”.
The entry for `Cc1cn(C)c(=O)n(C)c1=O` is “inactive”; for `Nc1nc2ncccn2c1-c1ccccc1` it is “inactive”.
The figure for `CC1=NN(C(C)C)C(=O)C1` is -118% (active).
For `COc1cccc(N(CC(=O)N2CCc3ccccc3C2)S(C)(=O)=O)c1`, the activity change was -106% (active).
The entry for `CCOC(=O)NN1C(=O)c2ccccc2NC1c1ccccc1O` (stereo unspecified) is “inactive”; for `CS(=O)(=O)N1CCN=C1SCc1ccc(F)cc1` it is “inactive”; for `CCC(c1nnnn1Cc1ccco1)N(CCc1ccccc1)Cc1cc2cccc(C)c2[nH]c1=O` (stereo unspecified) it is -20.5%.
The figure for `COc1ccc(-c2nc3ccccc3n2CCC(C)C)cc1OC` is -7.53%; for `N#Cc1c(NC(=O)CSc2nc3ccccc3c(=O)n2Cc2ccco2)sc2c1CCCC2` it is -91.1% (active).
For `CO[C@@H]1CN(C)C(=O)c2cc(NC(=O)C3CC3)ccc2OC[C@H](C)N(C(=O)CN2CCOCC2)C[C@@H]1C`, the activity change entry was “inactive”.

The record behind these values is PubChem BioAssay AID651550 (National Center for Advancing Translational Sciences (NCATS), 2012).
